Whole data set: some 33,000 sequences, median “E-score (-0.5 to 0.5)” near -0.016, cut for the highest 2% near 0.31. The sample holds the highest values, similar sequences and a random draw of the others, so the mix is not that of the screen.
Target: Cst6 (UniProt P40535)
Test: PBM E-score (8-mer binding enrichment) (E-score (-0.5 to 0.5)); higher = stronger / more preferred TF binding
Details: protein concentration: 200 nM; construct: GST-DNA-binding domain
Description: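 Universal 'all 10-mer' protein binding microarrays (Agilent AMADID 015681) probed with GST-tagged S. cerevisiae TFs (full-length or DBD) made by in vitro transcription/translation (PURExpress), about 100-200 nM. Bound TF was detected with fluorescent anti-GST. Each ungapped 8-mer (which stands for itself and its reverse complement) is scored by the PBM enrichment score (E-score), a modified Wilcoxon-Mann-Whitney statistic from -0.5 to +0.5, computed with the Universal PBM Analysis Suite. Scale: above 0.35 generally sequence-specific binding.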

Chain of UniProt P40535 (P40535 whole entry): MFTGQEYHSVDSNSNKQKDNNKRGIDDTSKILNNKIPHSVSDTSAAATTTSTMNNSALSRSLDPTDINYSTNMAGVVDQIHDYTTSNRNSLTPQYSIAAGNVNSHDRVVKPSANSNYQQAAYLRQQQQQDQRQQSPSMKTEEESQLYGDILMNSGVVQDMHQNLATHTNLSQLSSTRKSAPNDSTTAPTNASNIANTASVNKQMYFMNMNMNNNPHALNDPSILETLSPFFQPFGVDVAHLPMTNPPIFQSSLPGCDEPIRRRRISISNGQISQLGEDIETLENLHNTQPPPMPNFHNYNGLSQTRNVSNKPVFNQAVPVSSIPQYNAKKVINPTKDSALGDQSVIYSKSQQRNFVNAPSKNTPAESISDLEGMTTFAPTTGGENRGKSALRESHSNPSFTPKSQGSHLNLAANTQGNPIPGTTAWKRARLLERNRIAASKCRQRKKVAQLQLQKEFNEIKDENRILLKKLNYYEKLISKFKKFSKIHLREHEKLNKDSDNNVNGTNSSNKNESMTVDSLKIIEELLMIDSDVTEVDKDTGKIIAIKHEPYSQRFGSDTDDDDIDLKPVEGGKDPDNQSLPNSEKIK

Sequence | PBM E-score
CAGCCAAA | 0.0814
ACGTATGC | 0.32
ATTCGATG | 0.105
TCCCTCGA | -0.205
AAACGGCT | 0.105
GAAATTAA | 0.334
CGTCAGAC | 0.287
CTCAGTAC | -0.0935
CTCCCACC | -0.335
CCTCAGAA | -0.0484
CAAAAGCA | -0.0642
GACGCATC | 0.0635
GCGGCGTA | 0.23
AGAGAAAC | 0.0803
ACGGCGCG | 0.381
AACGTCTG | 0.0755
CAACAGCA | 0.00053
ATAGATGG | -0.129
CAGATGAG | 0.0374
CGAACCCG | -0.251
ACAATGAT | 0.269
AACGTCGA | 0.133
GGGACTCA | -0.353
CTGCGTCC | -0.11
GAGTTTTA | 0.122

Sequence | PBM E-score
CCGGCACC | -0.146
CAAACTAG | -0.195
AGCTGACG | 0.359
AGCCAAAG | -0.114
GTCTAGAC | -0.0977
GTGTCAAC | 0.0573
ACTTGCTC | -0.198
GGGACATA | -0.0929
ACACTACT | 0.0264
AATACGTG | 0.176
CCTCGTCA | 0.308
AAAATGAC | 0.327
GGCAGGCC | -0.332
ATTGGCCC | -0.36
CAAAATTA | 0.233
AATATTGT | 0.306
ACGGCGAG | 0.18
GAAGAACC | -0.119
ATTATAAG | 0.182
AATTAATG | 0.174
AATATTGG | 0.0316
TCGTCACA | 0.368
AGATCACT | 0.181
TCAGAGGA | -0.193
AGAAGTCT | -0.118

Sequence | PBM E-score
GCGTGACA | 0.255
ATAATTAT | 0.342
CATATTAC | 0.261
GGATGCAA | -0.129
ATCGTCAG | 0.131
CCATATTA | 0.0718
TAACGAAA | 0.27
CAATGCGA | 0.136
AGCACCTA | -0.227
CCGTCACA | 0.139
GTGATGGA | 0.0419
ACCTCAGT | 0.013
ATTACGTC | 0.485
TCGCCAGA | -0.0255
ATAAAAAG | 0.307
CCACGTAA | 0.275
ACGTAACT | 0.413
TAATGAAA | 0.261
ACTCCAGT | -0.162
GAAATAAC | 0.148
AGACAAAT | 0.159
AGCGTCAG | 0.177
CAAACCTC | -0.272
TCGTCAGA | 0.124
GTTACGAA | 0.16

Sequence | PBM E-score
AGGATGAC | 0.208
ATTTTAAA | 0.308
AGAACCGA | -0.127
CAGCGCCC | -0.0102
AGGGCTAG | -0.242
GATATATA | 0.304
GTCAAGCA | -0.29
ATCATTAA | 0.28
CCTAACAG | 0.00445
AGTATTTA | 0.171
AAGATGAT | 0.229
CCATCAAG | -0.165
CGGATGAA | 0.127
AACGTAAG | 0.306
ATTACACA | 0.318
ACCTATTA | 0.0751
ACCCATGG | -0.144
CAATGCCA | -0.0721
AGTATGAT | 0.235
AGGTATAC | 0.0822
CCGCAACA | 0.113
GATACGGC | 0.139
AACGTCAT | 0.489
ATGTAAAT | 0.309
GAGGATTA | -0.125

Sequence | PBM E-score
TGTCATAA | 0.323
ACTAAGAG | -0.0881
ACGGGCAC | -0.105
TGAGCTCA | 0.374
ATGCGTCC | -0.213
GCTTGATA | 0.162
TTCTGCAA | 0.138
AAGAATTG | 0.182
ATGGTGAG | 0.0691
AAATGATC | 0.0366
GACGTGAC | 0.394
GTGTCAGA | -0.0004
CGATGTAA | 0.117
ATTGGTCG | 0.069
AAGTCATC | 0.114
CACCTGGA | -0.135
TCTCGTAA | 0.305
TATAATCA | 0.308
AATCGTCA | 0.34
GAAAATTA | 0.195
GGTGACCA | -0.0455
CGCTGACC | -0.0695
AATACGGC | 0.324
ATGCCTCC | -0.0323
CCGTCAAG | -0.129

Sequence | PBM E-score
CCACGGCG | 0.309
ATCATTGG | 0.194
AGTCACGA | 0.0257
CGAAAAGA | 0.313
GACTGCTC | -0.26
GCGCCAAA | -0.042
CATGACCA | 0.0978
TCAACCCA | -0.0214
GGTGGCGA | -0.11
GCATCACC | 0.231
CTTCCCGA | -0.0284
AGGTAAGG | -0.132
CAAGGCGG | 0.00218
ATATCATG | 0.19
AATAATAA | 0.313
AATGACGC | 0.453
ACAACCAG | 0.0122
AAGGTAGC | -0.198
CAATGGCC | -0.314
CAAGGTTC | -0.155
AATTGCGT | 0.315
AACAGGCA | -0.0324
AGACGGCG | 0.305
ATGACCTG | 0.0198
CGGCGGTA | 0.128

Sequence | PBM E-score
CAGACGTA | 0.0968
AATATGAT | 0.233
TAACAAAA | 0.353
AACGCCGT | 0.373
AGACCACC | -0.137
CTATGACC | 0.193
ATAATGTA | 0.203
GGACGCAA | 0.0196
TATTAAAA | 0.323
CTATGTCC | -0.152
AGTATATC | 0.0089
ATTACCTG | 0.14
CATACGCA | 0.147
ACCGCAGG | -0.104
AGCTTCGC | -0.134
CGAGACTA | 0.0119
AGACGCAT | -0.0757
ATGCGGCA | 0.312
AATCCGAG | -0.0702
ATTAAAAG | 0.173
GTCATGAC | 0.374
ATGGGTCC | -0.242
TCACGTGA | 0.1

From the supplement of paper PMC3334620
